AMPAR-TARP mod = modulators of AMPA receptor GluA2-stargazin complexes. 40,000 compounds, 3.5% hits. calls only at 30 µM. HEK293 GluA2+stargazin, membrane potential dye (FDSS), glutamate EC50; hits were called plate by plate, in both directions. O88602+P19491. AID 1259245;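 active = any of four per-well response measures lying three or more SD from its plate-wide compound average, in either direction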
GIRK2 activator = GIRK2 channel activators by thallium flux; P48051; HEK293 GIRK2/NPY4 cells, thallium flux fluorescence; activation (% efficacy), % for hits at 37.5 µM; 34,000 tested, under 10 active;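 active = primary screen hit, no activity in plain HEK293 cells, and in GIRK2-only cells above 5% efficacy rising with concentration; inactive = the rest, including fluorescent compounds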;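 note: efficacy is normalized control-subtracted fluorescence 15 s after thallium addition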
Calls only; ! = a repeat was not active. This is one part of a sample in which hits are shown more often than they occur.

`Cc1cc(NC(=O)c2ccc3c(c2)OCO3)n(C2CCS(=O)(=O)C2)n1` (centres undefined) gave AMPAR-TARP mod inactive and GIRK2 activator inactive.
For CN1C(=O)CCc2cc(NC(=O)c3ccc4c(c3)OCO4)ccc21 the results were AMPAR-TARP mod active.
`COc1ccc(-n2nnnc2SC(C)C(=O)Nc2cccc(Cl)c2)cc1` (centres undefined) gave AMPAR-TARP mod inactive.
Screening CCCN1COc2ccc3c(=O)c(-c4ccc(OC)c(OC)c4)c(C)oc3c2C1 returned AMPAR-TARP mod inactive and GIRK2 activator inactive.
Screening COc1ccc(C)c2sc(N(CCN3CCOCC3)C(=O)c3ccc(Cl)cc3)nc12 returned AMPAR-TARP mod inactive.
For Cc1ccc(-c2ccc(=O)n(CCNC(=O)COc3ccc4c(c3)OCO4)n2)cc1 the results were AMPAR-TARP mod inactive and GIRK2 activator inactive.
`COc1cc(OC)cc(C(=O)Oc2c(S(=O)(=O)c3ccccc3)c(C)nn2C(C)(C)C)c1` gave AMPAR-TARP mod inactive.
Screening CN(c1ccsc1C(=O)Nc1ccc2c(c1)OCCO2)S(=O)(=O)c1ccccc1 returned AMPAR-TARP mod active! and GIRK2 activator inactive.
`O=S(=O)(NC1CCCC1)c1cccc2cnccc12` gave AMPAR-TARP mod active and GIRK2 activator inactive.
CSc1ccccc1NC(=O)C(=O)NCC1CCN(C2CCCC2)CC1 was read as AMPAR-TARP mod active and GIRK2 activator inactive.
COc1ccc(OC)c(NC(=O)/C(C#N)=C/c2ccc(C(C)C)cc2)c1 was read as AMPAR-TARP mod inactive and GIRK2 activator inactive.
Cc1nc2ccc(NC(=O)Cc3ccc(S(C)(=O)=O)cc3)cc2s1 was read as AMPAR-TARP mod inactive.
`O=C(Nc1cc(F)ccc1F)c1ccc(S(=O)(=O)NCc2cccs2)o1` gave AMPAR-TARP mod inactive and GIRK2 activator inactive.
For Cc1cc(-c2nnc(NC(=O)c3ccc(SC(C)C)cc3)o2)nn1C the results were AMPAR-TARP mod inactive and GIRK2 activator inactive.
For Cc1cccc(CN(c2ccc3c(c2)OCO3)S(=O)(=O)c2ccc3nncn3c2)c1 the results were AMPAR-TARP mod active and GIRK2 activator inactive.
For COc1ccc(NC(=O)Cn2nc(SC)c(S(=O)(=O)c3ccccc3)c2N)c(OC)c1 the results were AMPAR-TARP mod active.
COCC(C)(O)CNC(=O)c1c(F)cccc1F (centres undefined) was read as AMPAR-TARP mod active and GIRK2 activator inactive.
`CCSc1nnc(NC(=O)Cn2c(-c3cnccn3)nc3ccccc32)s1` gave AMPAR-TARP mod inactive and GIRK2 activator inactive.
Screening O=S(=O)(c1ccc(F)c(Cl)c1)N1CCN(c2ccc3nncn3n2)CC1 returned AMPAR-TARP mod inactive and GIRK2 activator inactive.
`COCCN(CCOC)S(=O)(=O)CCNC(=O)c1ccccc1` gave AMPAR-TARP mod inactive.
`COCC(C)(O)CNC(=O)c1ccc(Cl)cc1` (centres undefined) gave AMPAR-TARP mod active and GIRK2 activator inactive.
Screening COCCCn1c(N)c(S(=O)(=O)c2ccc(OC)cc2)c2nc3ccccc3nc21 returned AMPAR-TARP mod inactive and GIRK2 activator inactive.
For COc1cc2ccccc2cc1C(=O)Nc1nnc(-c2cc(C)n(C)n2)o1 the results were AMPAR-TARP mod inactive and GIRK2 activator inactive.
`CSc1ccccc1CN1CCC(CNC(=O)C(=O)Nc2ccccc2Cl)CC1` gave AMPAR-TARP mod active and GIRK2 activator inactive.
`CCOC(=O)c1scc(-c2ccc(C)cc2)c1S(=O)(=O)Nc1ccc2c(c1)OCCO2` gave AMPAR-TARP mod active and GIRK2 activator inactive.
For CC(=O)Nc1cccc(NC(=O)C(=O)NCCCN(C)C)c1 the results were AMPAR-TARP mod active.
Screening Cc1nnc(NC(=O)c2ccc(S(=O)(=O)Nc3ccc(OC(F)(F)F)cc3)o2)s1 returned AMPAR-TARP mod inactive and GIRK2 activator inactive.
`CCOc1cc(/C=C2\SC(=S)N(c3ccccc3Br)C2=O)ccc1O` gave AMPAR-TARP mod inactive.
For COc1ccc(CC(=O)Oc2c(S(=O)(=O)c3ccccc3)c(C)nn2C(C)(C)C)cc1OC the results were AMPAR-TARP mod inactive.
For Cc1ccc(C(=O)Nc2nnc(-c3cc(C)n(C)n3)o2)cc1C the results were AMPAR-TARP mod inactive and GIRK2 activator inactive.
CCc1ccc(OCCOCC(O)CN2CCN(c3ccccc3F)CC2)cc1 (centres undefined) was read as AMPAR-TARP mod inactive.
CSc1cccc(NC(=O)C(=O)NCc2ccc(F)cc2)c1 was read as AMPAR-TARP mod inactive.
For O=S(=O)(/C=C/c1ccccc1)N1CCN(c2ccc3nnc(-c4ccco4)n3n2)CC1 the results were AMPAR-TARP mod active and GIRK2 activator inactive.
N#C/C(=C\c1ccnc2ccccc12)c1nc(-c2ccc(F)cc2)cs1 was read as AMPAR-TARP mod inactive and GIRK2 activator inactive.
Screening Cc1ccc(-c2nnc(NC(=O)CCS(=O)(=O)c3ccccc3)o2)cc1C returned AMPAR-TARP mod inactive and GIRK2 activator inactive.
COC(=O)c1ccc(COc2coc(CN3c4ccccc4CC3C)cc2=O)cc1 (centres undefined) was read as AMPAR-TARP mod inactive.
For Cc1nn(C2CCS(=O)(=O)C2)c2nc(-c3ccccc3)cc(C(=O)NCCCn3ccnc3)c12 (centres undefined) the results were GIRK2 activator inactive.
Screening Cc1cc(C)c(-c2ccc(SCC(=O)NCc3ccc4c(c3)OCO4)nn2)cc1C returned AMPAR-TARP mod active and GIRK2 activator inactive.
`CCCn1c(=O)c2c(nc3n(-c4cc(OC)ccc4OC)c(-c4ccccc4)cn23)n(C)c1=O` gave AMPAR-TARP mod active.
Screening COCCNC(=O)Cc1ccc(NS(=O)(=O)c2ccc(F)c(Cl)c2)cc1 returned AMPAR-TARP mod inactive and GIRK2 activator inactive.
`COc1ccc(NC(=O)CC2SC(=O)N(CC(=O)c3ccccc3)C2=O)cc1` (centres undefined) gave AMPAR-TARP mod inactive and GIRK2 activator inactive.
Cc1csc(NC(=O)c2ccc(S(=O)(=O)Nc3ccc(OC(F)(F)F)cc3)o2)n1 was read as AMPAR-TARP mod active and GIRK2 activator inactive.
Screening COCCn1nnn(-c2ccc(NC(=O)NCc3ccc(Cl)cc3)cc2)c1=O returned AMPAR-TARP mod inactive and GIRK2 activator inactive.
COc1ccc(C)c2sc(N(CCN3CCOCC3)C(=O)c3ccc(Cl)s3)nc12 was read as AMPAR-TARP mod active.
Screening Cc1ccc(NCCNC(=O)c2ccc3c(c2)OCO3)nn1 returned AMPAR-TARP mod inactive and GIRK2 activator inactive.
`CC(=O)Nc1cccc(NC(=O)Cn2nc(-c3ccc(Br)cc3)ccc2=O)c1` gave AMPAR-TARP mod inactive and GIRK2 activator inactive.
For CSc1ccccc1NC(=O)C(=O)NCC1CCN(Cc2ccccc2)CC1 the results were AMPAR-TARP mod inactive and GIRK2 activator inactive.
Screening COc1nn(C)cc1C(=O)NCC(=O)Nc1ccc(C#N)cc1 returned AMPAR-TARP mod inactive and GIRK2 activator inactive.
O=S(=O)(NCC(O)(c1ccccc1)C(F)(F)F)c1ccc(F)c(Cl)c1 (centres undefined) was read as AMPAR-TARP mod inactive and GIRK2 activator inactive.
CCOC(=O)N1CCN(CC(O)COC(C)(C)CC)CC1 (centres undefined) was read as AMPAR-TARP mod inactive and GIRK2 activator inactive.
